# Experiments:
# [1] = molecular target: T1, Ephrin type-A receptor 3 (Homo sapiens) (UniProt P29320); conditions: at 10 µM
# T1 sequence (whole entry): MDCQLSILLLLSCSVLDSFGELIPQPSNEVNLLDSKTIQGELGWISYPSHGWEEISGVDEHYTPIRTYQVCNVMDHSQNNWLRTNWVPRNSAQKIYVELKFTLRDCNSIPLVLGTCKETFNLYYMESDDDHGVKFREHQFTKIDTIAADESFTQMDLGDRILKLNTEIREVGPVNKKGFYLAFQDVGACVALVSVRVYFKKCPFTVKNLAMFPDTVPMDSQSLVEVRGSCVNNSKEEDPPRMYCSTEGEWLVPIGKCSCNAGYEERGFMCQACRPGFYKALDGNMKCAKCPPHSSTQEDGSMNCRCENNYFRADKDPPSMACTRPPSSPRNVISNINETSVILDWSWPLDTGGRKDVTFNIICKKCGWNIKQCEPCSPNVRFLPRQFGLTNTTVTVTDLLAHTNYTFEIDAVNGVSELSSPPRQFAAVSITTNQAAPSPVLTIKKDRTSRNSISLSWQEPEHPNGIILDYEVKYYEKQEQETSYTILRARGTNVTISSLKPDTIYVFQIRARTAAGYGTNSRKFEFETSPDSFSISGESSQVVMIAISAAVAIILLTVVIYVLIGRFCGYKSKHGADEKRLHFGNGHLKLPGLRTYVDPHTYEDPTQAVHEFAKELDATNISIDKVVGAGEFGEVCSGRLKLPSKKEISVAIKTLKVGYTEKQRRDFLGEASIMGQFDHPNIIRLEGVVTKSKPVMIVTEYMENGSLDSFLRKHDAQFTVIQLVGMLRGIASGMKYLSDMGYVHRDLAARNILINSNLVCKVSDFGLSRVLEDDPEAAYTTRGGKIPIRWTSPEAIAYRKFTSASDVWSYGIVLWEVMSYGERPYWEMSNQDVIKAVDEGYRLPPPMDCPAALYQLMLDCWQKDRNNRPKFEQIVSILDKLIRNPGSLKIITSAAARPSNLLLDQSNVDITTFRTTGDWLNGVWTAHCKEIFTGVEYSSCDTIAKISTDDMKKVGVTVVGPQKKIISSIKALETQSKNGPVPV
# [2] = molecular target: Ephrin type-A receptor 7 (Homo sapiens) (UniProt Q15375); conditions: at 1 µM
# Chain of Ephrin type-A receptor 7 (Homo sapiens) (Q15375 28-998 limits assumed): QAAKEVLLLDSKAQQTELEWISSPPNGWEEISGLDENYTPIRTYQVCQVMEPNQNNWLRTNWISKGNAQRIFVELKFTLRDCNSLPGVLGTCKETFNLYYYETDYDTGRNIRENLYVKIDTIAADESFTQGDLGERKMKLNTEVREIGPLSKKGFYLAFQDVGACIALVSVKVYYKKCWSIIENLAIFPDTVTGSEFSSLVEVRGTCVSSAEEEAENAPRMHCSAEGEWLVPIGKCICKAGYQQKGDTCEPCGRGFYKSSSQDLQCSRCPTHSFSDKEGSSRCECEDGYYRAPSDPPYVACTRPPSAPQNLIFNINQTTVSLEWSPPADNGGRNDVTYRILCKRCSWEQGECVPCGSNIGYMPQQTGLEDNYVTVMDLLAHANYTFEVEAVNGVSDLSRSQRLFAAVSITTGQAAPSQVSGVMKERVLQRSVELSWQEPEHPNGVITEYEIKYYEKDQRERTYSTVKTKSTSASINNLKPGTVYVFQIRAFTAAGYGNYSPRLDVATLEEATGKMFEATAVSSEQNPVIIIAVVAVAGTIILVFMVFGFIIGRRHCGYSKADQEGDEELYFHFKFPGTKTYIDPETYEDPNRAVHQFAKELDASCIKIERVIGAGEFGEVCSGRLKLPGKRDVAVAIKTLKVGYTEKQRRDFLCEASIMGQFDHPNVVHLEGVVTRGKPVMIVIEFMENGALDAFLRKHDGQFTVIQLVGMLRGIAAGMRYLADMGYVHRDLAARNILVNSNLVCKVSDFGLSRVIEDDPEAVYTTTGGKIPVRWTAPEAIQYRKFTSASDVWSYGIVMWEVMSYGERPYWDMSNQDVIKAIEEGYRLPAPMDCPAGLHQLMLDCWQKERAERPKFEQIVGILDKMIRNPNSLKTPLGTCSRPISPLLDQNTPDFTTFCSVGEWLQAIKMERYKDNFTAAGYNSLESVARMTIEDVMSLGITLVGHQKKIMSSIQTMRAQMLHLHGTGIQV
# [3] = molecular target: Ephrin type-A receptor 7 (Homo sapiens) (UniProt Q15375); conditions: at 10 µM
# [4] = molecular target: T2, Ephrin type-B receptor 1 (Homo sapiens) (UniProt P54762); conditions: at 1 µM
# T2 sequence (whole entry): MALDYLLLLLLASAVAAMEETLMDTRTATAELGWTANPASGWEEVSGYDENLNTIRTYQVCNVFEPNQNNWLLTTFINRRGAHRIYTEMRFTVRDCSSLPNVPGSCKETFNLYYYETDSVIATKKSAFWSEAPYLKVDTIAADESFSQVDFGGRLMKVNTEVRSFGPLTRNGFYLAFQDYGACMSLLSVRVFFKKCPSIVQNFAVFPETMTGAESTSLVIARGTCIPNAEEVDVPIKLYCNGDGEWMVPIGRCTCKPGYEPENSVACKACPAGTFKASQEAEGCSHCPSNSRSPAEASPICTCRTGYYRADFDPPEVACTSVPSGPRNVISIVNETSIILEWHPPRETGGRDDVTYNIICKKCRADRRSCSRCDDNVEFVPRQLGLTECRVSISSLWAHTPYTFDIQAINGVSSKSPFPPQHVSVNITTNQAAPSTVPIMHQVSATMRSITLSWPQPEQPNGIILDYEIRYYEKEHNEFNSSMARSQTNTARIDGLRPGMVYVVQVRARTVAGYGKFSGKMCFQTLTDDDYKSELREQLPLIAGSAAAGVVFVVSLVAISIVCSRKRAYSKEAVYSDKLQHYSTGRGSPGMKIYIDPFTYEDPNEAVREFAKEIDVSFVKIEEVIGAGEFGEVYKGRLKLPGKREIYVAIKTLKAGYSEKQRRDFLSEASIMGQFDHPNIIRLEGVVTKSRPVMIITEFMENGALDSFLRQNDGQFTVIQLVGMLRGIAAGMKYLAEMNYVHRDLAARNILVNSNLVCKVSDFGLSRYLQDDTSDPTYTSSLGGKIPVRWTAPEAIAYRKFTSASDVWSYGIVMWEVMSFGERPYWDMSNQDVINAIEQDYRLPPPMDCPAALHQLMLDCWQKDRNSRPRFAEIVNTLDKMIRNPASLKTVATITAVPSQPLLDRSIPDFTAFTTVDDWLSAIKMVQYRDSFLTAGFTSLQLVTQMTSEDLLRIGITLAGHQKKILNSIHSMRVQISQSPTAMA
# [5] = molecular target: T2, Ephrin type-B receptor 1 (Homo sapiens); conditions: at 10 µM
# [6] = molecular target: T3, Ephrin type-B receptor 2 (Homo sapiens) (UniProt P29323); conditions: at 1 µM
# T3 sequence (whole entry): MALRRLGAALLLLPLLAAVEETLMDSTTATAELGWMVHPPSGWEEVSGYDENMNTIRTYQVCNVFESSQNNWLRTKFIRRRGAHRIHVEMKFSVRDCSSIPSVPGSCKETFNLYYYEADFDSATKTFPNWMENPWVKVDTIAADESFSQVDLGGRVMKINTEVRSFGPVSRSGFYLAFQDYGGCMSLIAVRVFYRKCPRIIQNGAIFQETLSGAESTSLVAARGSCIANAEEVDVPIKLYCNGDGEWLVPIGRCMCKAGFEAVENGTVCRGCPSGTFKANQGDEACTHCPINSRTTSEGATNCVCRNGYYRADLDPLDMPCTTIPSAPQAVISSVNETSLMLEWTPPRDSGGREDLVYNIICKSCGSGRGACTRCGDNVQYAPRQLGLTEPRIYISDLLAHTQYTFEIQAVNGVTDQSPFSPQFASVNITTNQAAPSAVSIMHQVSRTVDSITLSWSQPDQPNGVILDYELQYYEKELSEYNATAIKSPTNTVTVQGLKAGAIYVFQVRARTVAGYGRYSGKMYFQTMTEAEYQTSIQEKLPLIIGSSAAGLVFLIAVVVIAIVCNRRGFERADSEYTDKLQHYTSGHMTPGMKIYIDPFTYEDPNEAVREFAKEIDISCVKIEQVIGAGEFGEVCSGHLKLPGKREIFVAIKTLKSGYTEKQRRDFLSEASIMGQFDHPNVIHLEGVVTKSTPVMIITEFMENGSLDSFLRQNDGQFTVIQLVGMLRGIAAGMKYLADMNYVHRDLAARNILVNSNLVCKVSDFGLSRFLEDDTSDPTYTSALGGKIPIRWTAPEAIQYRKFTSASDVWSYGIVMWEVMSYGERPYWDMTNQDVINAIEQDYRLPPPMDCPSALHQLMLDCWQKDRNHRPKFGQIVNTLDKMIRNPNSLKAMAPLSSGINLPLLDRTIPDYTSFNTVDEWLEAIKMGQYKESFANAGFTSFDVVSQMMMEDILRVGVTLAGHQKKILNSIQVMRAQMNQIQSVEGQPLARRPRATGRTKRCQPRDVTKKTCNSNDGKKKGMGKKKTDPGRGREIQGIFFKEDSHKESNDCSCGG
# [7] = molecular target: T3, Ephrin type-B receptor 2 (Homo sapiens); conditions: at 10 µM
# [8] = molecular target: T4, Ephrin type-B receptor 3 (Homo sapiens) (UniProt P54753); conditions: at 1 µM
# T4 sequence (whole entry): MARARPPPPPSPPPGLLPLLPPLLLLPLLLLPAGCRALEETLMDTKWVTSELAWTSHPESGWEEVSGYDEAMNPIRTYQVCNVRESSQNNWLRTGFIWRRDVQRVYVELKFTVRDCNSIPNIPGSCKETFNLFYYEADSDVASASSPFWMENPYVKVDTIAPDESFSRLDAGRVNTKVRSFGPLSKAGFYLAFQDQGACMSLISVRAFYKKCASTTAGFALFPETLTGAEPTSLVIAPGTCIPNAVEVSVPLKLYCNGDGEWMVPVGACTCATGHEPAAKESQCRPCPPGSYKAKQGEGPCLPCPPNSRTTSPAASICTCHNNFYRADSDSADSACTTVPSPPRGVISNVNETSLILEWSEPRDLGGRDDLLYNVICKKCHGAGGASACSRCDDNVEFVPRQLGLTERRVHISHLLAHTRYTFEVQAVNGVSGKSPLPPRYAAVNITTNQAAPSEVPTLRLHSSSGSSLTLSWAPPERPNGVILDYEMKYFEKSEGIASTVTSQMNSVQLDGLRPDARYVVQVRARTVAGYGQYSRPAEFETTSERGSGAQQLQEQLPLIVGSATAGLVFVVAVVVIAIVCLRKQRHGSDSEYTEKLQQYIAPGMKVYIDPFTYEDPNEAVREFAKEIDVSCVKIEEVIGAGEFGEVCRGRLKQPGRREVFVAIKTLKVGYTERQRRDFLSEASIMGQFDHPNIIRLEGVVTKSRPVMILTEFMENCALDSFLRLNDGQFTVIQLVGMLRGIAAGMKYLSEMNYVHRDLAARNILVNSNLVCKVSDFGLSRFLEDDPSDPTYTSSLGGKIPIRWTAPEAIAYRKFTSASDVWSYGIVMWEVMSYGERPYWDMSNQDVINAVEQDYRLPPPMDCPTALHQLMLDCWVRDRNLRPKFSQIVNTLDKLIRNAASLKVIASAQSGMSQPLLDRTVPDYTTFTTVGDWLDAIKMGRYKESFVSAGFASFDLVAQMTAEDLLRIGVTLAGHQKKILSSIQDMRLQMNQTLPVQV
# [9] = molecular target: T4, Ephrin type-B receptor 3 (Homo sapiens); conditions: at 10 µM
# [10] = molecular target: Focal adhesion kinase 1 (Homo sapiens) (UniProt Q05397); conditions: at 1 µM
# Chain of Focal adhesion kinase 1 (Homo sapiens) (Q05397 2-1052 limits assumed): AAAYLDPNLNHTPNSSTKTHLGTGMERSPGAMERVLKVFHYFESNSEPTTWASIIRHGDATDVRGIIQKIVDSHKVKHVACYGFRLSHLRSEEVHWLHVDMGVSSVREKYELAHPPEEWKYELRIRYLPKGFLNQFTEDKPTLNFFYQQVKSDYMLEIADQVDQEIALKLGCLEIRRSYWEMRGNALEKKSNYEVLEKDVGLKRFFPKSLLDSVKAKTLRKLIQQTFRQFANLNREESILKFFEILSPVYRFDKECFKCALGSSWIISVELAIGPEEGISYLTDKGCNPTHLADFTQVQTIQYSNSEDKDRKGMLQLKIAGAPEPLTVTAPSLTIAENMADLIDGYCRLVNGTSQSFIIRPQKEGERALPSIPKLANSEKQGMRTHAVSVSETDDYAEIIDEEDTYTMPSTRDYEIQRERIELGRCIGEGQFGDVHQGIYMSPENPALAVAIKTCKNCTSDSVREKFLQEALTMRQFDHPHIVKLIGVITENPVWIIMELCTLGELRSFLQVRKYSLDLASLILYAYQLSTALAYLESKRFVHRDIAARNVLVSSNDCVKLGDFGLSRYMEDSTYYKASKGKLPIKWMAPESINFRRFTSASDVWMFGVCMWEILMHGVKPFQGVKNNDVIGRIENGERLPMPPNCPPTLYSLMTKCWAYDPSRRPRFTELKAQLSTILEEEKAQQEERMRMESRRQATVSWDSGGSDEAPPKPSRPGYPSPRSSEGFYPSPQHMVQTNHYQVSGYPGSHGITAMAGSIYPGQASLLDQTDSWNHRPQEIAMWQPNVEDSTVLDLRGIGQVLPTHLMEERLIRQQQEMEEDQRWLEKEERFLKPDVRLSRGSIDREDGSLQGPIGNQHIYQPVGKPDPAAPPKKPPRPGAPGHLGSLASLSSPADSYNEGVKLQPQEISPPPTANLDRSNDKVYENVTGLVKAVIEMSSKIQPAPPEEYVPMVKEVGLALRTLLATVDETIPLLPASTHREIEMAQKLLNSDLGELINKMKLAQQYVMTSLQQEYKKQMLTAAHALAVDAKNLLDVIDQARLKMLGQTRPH
structure (smiles),measurement,setting,value
Cn1c2ccccc2c2c3c(c4c5ccccc5n(CCC#N)c4c21)CNC3=O,residual activity,[1],50%
same,residual activity,[2],43%
same,residual activity,[3],39%
same,residual activity,[4],63%
same,residual activity,[5],63%
same,residual activity,[6],116%
same,residual activity,[7],111%
same,residual activity,[8],105% (inactive)
same,residual activity,[9],118%
same,residual activity,[10],33%

# — ChEMBL document CHEMBL2218924, “A broad activity screen in support of a chemogenomic map for kinase signalling research and drug discovery” (Biochem J, 2013)
